# Measurements: PubChem BioAssay (NCATS)
# Inconclusive results are not listed. Active and inactive are the calls of the source. Calls come from the whole dose curve.
# Experiment: Cytotoxicity counterscreen for inhibitors of SARS-CoV-2 cell entry (AID 1645845); note: nearly all actives have a fitted effect of over 50% in size
# Details: cell viability (SARS-CoV-2 entry assay cells); series mostly up to 57.1 µM; activity change, negative = cytotoxicity: at the top concentration
# Text: Assay Provider: Wei Zheng, Ph.D.
# National Center for Advancing Translational Sciences, National Institute of Health, Rockville, MD.
# SARS-CoV-2 spike protein, within the viral envelope, mediates viral attachment and infection of host cells. The SARS-CoV-2 spike protein specifically binds to the host receptor ACE2 (Angiotensin-converting enzyme 2). This interaction promotes endocytosis of the viral particle, additional events lead to viral-host cell membrane fusion and release of the viral contents, allowing viral replication.
# While SARS-CoV-2 requires BSL-3 facilities for live virus work, pseudo-typed partices (PP) that incorporate SARS-CoV-2 spike proteins without replication elements could facilitate studies on viral entry mechanisms in a BSL-2 setting. This PP cell entry assay could also enable screening of small molecule compound libraries in BSL-2 setting to identify inhibitors of SARS-CoV-2 cell entry. To eliminate false positive compounds, ATP content cytotoxicity assay was screened in the same cell line.
# SEQUENCE No. (e.g., 1, 2, 3, etc.); […] (e.g., Cells, Incubation, Reagent, etc.); VALUE and DESCRIPTION.
# 1. Cells. Seed 1500 HEK293-ACE2 cells (Expi293F with stable expression of human ACE2) in 2 uL/well media (DMEM, 10% FBS, 1x L-glutamine, 1x Pen/Strep, 1 ug/ml puromycin) in white 1536-well assay plates (Greiner #782073).
# 2. Incubation. Incubate at 37 C with 5% CO2 overnight (~16 h).
# 3. Compounds. Dispense 23 nL/well compounds in DMSO via pin transfer.
# 4. Incubation. Incubate for 1 h at 37C 5% CO2.
# 5. Reagent. Dispense 2 uL/well of media (DMEM, 10% FBS, 1x L-glutamine, 1x Pen/Strep, 1 ug/ml puromycin).
# 6. Incubation. Incubate at for 48h at 37C 5% CO2
# 7. Reagent. Dispense 4 uL/well of ATPLite 1step luminescence assay reagent (PerkinElmer #6016739).
# 8. Incubation. Incubate for 15 min at room temperature.
# 9. Detection. Read luminescence signal (Viewlux plate reader, PerkinElmer). Data was normalized with wells containing cells as 100%, and wells without cells (media only control) as 0%.
# % is set by controls: 0 for no effect and ±100 for the full control effect.
Structure (SMILES),"activity change, negative = cytotoxicity",outcome
CCCN(CCC)C(=O)C1=Cc2ccc(-c3ccc(C(=O)N4CCCC4)cc3)cc2N=C(N)C1,-11.7% (inactive),–
CC1(N)CCN(c2cccnc2NC(=O)c2nc(-c3ncccc3C(F)(F)F)cnc2N)CC1,1.95% (inactive),–
O=P(O)(O)OC(CO)CO,–,inactive
CCc1c(C(=O)NNC(=O)[C@@H](O)c2cc(F)cc(F)c2)ccc(O)c1C,-3.63% (inactive),–
N#Cc1ccc(N(Cc2ccc(Br)cc2)n2cnnc2)cc1,–,inactive
C=CC(=O)Nc1cc(N2CCN(CC)CC2)ccc1Nc1cc(N(C)C(=O)Nc2c(Cl)c(OC)cc(OC)c2Cl)ncn1,–,inactive
FCOC(C(F)(F)F)C(F)(F)F,-14.9% (inactive),–
COc1ccc2c(c1)CC[C@@H]1[C@@H]2CC[C@]2(C)[C@@H](NCCCCCCN3C(=O)C=CC3=O)CC[C@@H]12,-5.07% (inactive),–
O=C(O)C1=CCCN(CCOC(c2ccc(C(F)(F)F)cc2)c2ccc(C(F)(F)F)cc2)C1,-12.6% (inactive),–
CCOC(=O)[C@H](C)C[C@@H](Cc1ccc(-c2ccccc2)cc1)NC(=O)CCC(=O)O,0.665% (inactive),–
CN[C@@H]1[C@@H](O)[C@@H](O[C@@H]2[C@@H](O)[C@H](O[C@H]3O[C@H](CN)[C@@H](O)[C@H](O)[C@H]3O)[C@@H](N)C[C@H]2NC(=O)C(O)CN)OC[C@]1(C)O (stereo not given in full),-5.62% (inactive),–
N=C(N)c1ccc2nc(-c3cc(CC(=O)N[C@@H](CC(=O)O)C(=O)O)cc(-c4cc(S(N)(=O)=O)ccc4O)c3O)[nH]c2c1,–,inactive
O=C(O)c1ccccc1-c1ccc(/C=c2\sc3nc4cc(Br)cnc4n3c2=O)o1,0.474% [at 27.1 µM] (inactive),–
CC(C)=CCC/C(C)=C/CC/C(C)=C/CC/C(C)=C/CC1=C(C)C(=O)c2ccccc2C1=O,1.92% (inactive),–
CC[C@H](NC(=O)[C@H](C)NC)C(=O)N1C[C@@H](O)C[C@H]1Cc1c(-c2[nH]c3cc(F)ccc3c2C[C@@H]2C[C@H](O)CN2C(=O)[C@H](CC)NC(=O)[C@H](C)NC)[nH]c2cc(F)ccc12,-22.9% (inactive),–
CC1(C(=O)O)CCC2(C)CCC3(C)C(=CC(=O)C4C5(C)CCC(OC6OC(C(=O)O)C(O)C(O)C6OC6OC(C(=O)O)C(O)C(O)C6O)C(C)(C)C5CCC43C)C2C1 (stereo not given),4.41% (inactive),–
C[C@@H](O)[C@H]1C(=O)N2C(C(=O)O)=C(S[C@@H]3CN[C@H](C(=O)Nc4cccc(C(=O)O)c4)C3)[C@H](C)[C@H]12,–,inactive
CC[C@@H](C)[C@H]1O[C@]2(CC[C@@H]1C)C[C@@H]1C[C@@H](C/C=C(\C)[C@@H](O[C@H]3C[C@H](OC)[C@@H](O[C@H]4C[C@H](OC)[C@@H](O)[C@H](C)O4)[C@H](C)O3)[C@@H](C)/C=C/C=C3\CO[C@@H]4[C@H](O)C(C)=C[C@@H](C(=O)O1)[C@]34O)O2,-7.05% (inactive),–
CONC(=O)Nc1ccc(-c2sc3c(c2CN(C)Cc2ccccc2)c(=O)n(-c2ccccc2)c(=O)n3Cc2c(F)cccc2F)cc1,–,inactive
COC[C@H]1OC(=O)c2coc3c2[C@@]1(C)C1=C(C3=O)[C@@H]2CC[C@H](O)[C@@]2(C)C[C@H]1OC(C)=O,–,inactive

Structure (SMILES),"activity change, negative = cytotoxicity",outcome
CO[C@H]1/C=C\O[C@@]2(C)Oc3c(C)c(O)c4c(O)c(c5c(nc6cc(C)ccn65)c4c3C2=O)NC(=O)/C(C)=C\C=C/[C@H](C)[C@H](O)[C@@H](C)[C@@H](O)[C@@H](C)[C@H](OC(C)=O)[C@@H]1C,–,inactive
CCCCCCCCCC(=O)OCCN1CCN(CC/C=C2/c3ccccc3Sc3ccc(Cl)cc32)CC1,4.11% (inactive),–
CCCC[C@H](C)C[C@H](O)/C=C/[C@H]1[C@H](O)CC(=O)[C@@H]1CCCC/C=C/C(=O)O,–,inactive
COC(=O)N[C@H](C(=O)N1CCC[C@H]1c1ncc(-c2ccc3c(c2)O[C@@H](c2ccccc2)n2c-3cc3cc(-c4cnc([C@@H]5CCCN5C(=O)[C@@H](NC(=O)OC)C(C)C)[nH]4)ccc32)[nH]1)C(C)C,–,inactive
O=C(OC[C@H]1O[C@@H](OC(=O)c2cc(O)c(O)c(O)c2)[C@H](O)[C@@H](OC(=O)c2cc(O)c(O)c(O)c2)[C@@H]1O)c1cc(O)c(O)c(O)c1,1.12% (inactive),–
O=P(O)(O)OP(=O)(O)O,–,inactive
Cc1cncc(CN2CCC(=C3c4ccc(Cl)cc4CCc4cccnc43)CC2)c1,0.989% (inactive),–
COC(=O)CCC[N+](C)(C)C,–,inactive
COC(=O)[C@H]1[C@H]2C[C@@H]3c4[nH]c5cc(OC)ccc5c4CCN3C[C@H]2C[C@@H](OC(=O)/C=C/c2cc(OC)c(OC)c(OC)c2)[C@@H]1OC,–,inactive [at 19 µM]
CC1(C)S[C@@H]2[C@H](NC(=O)[C@H](N)c3ccccc3)C(=O)N2[C@H]1C(=O)OCOC(=O)[C@@H]1N2C(=O)C[C@H]2S(=O)(=O)C1(C)C,–,inactive
Cc1ncc(COP(=O)(O)O)c(CN)c1O,3.41% (inactive),–
NC(=O)C1CCCN1C(=O)C(Cc1cnc[nH]1)NC(=O)C1CCC(=O)N1 (stereo not given),–,inactive
CN(C)CC/C=C1\c2ccccc2CSc2ccccc21,-15.7% (inactive),–
C[C@H](CCC(=O)O)[C@H]1CC[C@H]2[C@@H]3CC[C@@H]4C[C@H](O)CC[C@]4(C)[C@@H]3C[C@H](O)[C@]12C,–,inactive
CC(C)N(CCCCOCC(=O)NS(C)(=O)=O)c1cnc(-c2ccccc2)c(-c2ccccc2)n1,–,inactive
COc1cc2c(cc1OCCCN1CCCC1)N=C(N)C21CCC1,–,inactive
COCC1=C(C(=O)OC(C)OC(=O)OC(C)C)N2C(=O)[C@@H](NC(=O)/C(=N/OC)c3csc(N)n3)[C@H]2SC1 (stereo not given in full),-2.39% (inactive),–
O=C[C@H](O)[C@@H](O)[C@H](O)[C@H](O)CO,–,inactive
COc1ncc(-c2ccc3c(Nc4cc(Oc5cc(F)cc(F)c5)cc(C(=O)O)c4)c(S(=O)(=O)NC4CC4)cnc3c2)c(OC)n1,-4.96% (inactive),–
CNC(=O)c1ccccc1Nc1nc(Nc2ccc3c(c2OC)CCC[C@@H](N2CCN(CCO)CC2)C3)ncc1Cl,-20.3% (inactive),–
